Data: PubChem BioAssay (NCI)
This is part of a sample that, as a whole, favours compounds with a hit. Of some 83,000 tested, about 20% had one in any assay.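 48-hour exposure, single concentration, 96-well plates; percent growth endpoint where 0 means no net growth. Active: below 10.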 A number with no mark means an inactive call. Active and inactive are the calls of the source.

Assays:
Test in all cases: NCI-60 one-dose screen, 48 h (100 = growth as untreated, 0 = no growth, -100 = all killed)
Conditions in all cases: 10 µM
[1] = tested on: HCT-15 colon
[2] = tested on: HT29 colon
[3] = tested on: SNB-75 CNS
[4] = tested on: SNB-19 CNS
[5] = tested on: U251 CNS
[6] = tested on: SK-MEL-5 melanoma
[7] = tested on: UACC-62 melanoma
[8] = tested on: LOX IMVI melanoma
[9] = tested on: SK-MEL-28 melanoma

SMILES	growth [1]	growth [2]	growth [3]	growth [4]	growth [5]	growth [6]	growth [7]	growth [8]	growth [9]
Nc1cc(-c2ccc(Cl)cc2)nn1-c1nc2ccccc2nc1Cc1ccccc1	74.4%	69.7%	84.4%	89.9%	90.8%	86.7%	87.8%	93.3%	92.9%
COc1cc2c3c(n(C4CCN(C)CC4)c(=O)c2cc1OC)-c1cc2c(cc1C3=O)OCO2	71.5%	39.7%	60.1%	59.6%	35.5%	57.7%	-25.6% (active)	8.68% (active)	107%
Nc1ncc(-c2cnn(C3CCNCC3)c2)cc1-c1nc2ccccc2o1	12.4%	-4.71% (active)	13.2%	35.8%	13.1%	26.9%	-67.1% (active)	–	-86.8% (active)
CSc1nc2c(c(=O)n1C)CN(Cc1ccccc1)C(=O)CN2	85.7%	110%	76.9%	97.6%	94%	101%	83.6%	92.1%	102%
Cc1c2cnccc2c(C)c2c1c1cc(O)ccc1n2C(C)C	2.12% (active)	25%	0.198% (active)	18.3%	17.8%	-49.3% (active)	-15.7% (active)	-17.2% (active)	6.18% (active)
O=C1c2c(c3c4ccccc4n(CCCCCCN4CCOCC4)c3c3[nH]c4ccccc4c23)C(=O)N1O	16.5%	24.3%	74.9%	97%	-23.2% (active)	23.4%	82.7%	–	118%
CCn1c2ccc(O)cc2c2c(C)c3c[n+](C)ccc3c(C)c21	81.2%	55.8%	31%	-3.45% (active)	3.41% (active)	7.6% (active)	16.6%	62.2%	31.8%
CCOC(=O)CSc1nc(-c2cc(OC)ccc2OC)cc(-c2ccc(OC)cc2)c1C#N	69.1%	64.2%	97.5%	94.2%	86.7%	80%	71%	85.5%	84.8%
COc1cc2c3c(n([C@H]4CCOC4)c(=O)c2cc1OC)-c1cc2c(cc1C3=O)OCO2	56.1%	40.9%	31.9%	31.2%	11.9%	7.91% (active)	11.3%	4.78% (active)	72%
COc1ccc(C(=O)CSc2nc(-c3cc(OC)ccc3OC)cc(-c3ccc(OC)cc3)c2C#N)cc1	92.1%	92.2%	90.1%	99.9%	104%	99.1%	93.7%	91.4%	101%
O=C1CC(=O)N(C(=O)c2nn(-c3ccc(Cl)cc3)cc2O)N1	36.9%	27.9%	40.9%	48%	39.5%	47%	36.1%	36.8%	136%
CN1CCc2c(sc3nc4n(-c5ccc(Cl)cc5)cnn4c(=O)c23)C1	104%	91.1%	94.2%	107%	104%	–	102%	97.6%	116%
CCOC(=O)c1sc2ncnc(Nc3ccc4c(cnn4C(=O)Nc4ccccc4)c3)c2c1C	72.6%	40.7%	10.7%	85.8%	53%	31.1%	59.7%	36.4%	72.7%
COc1ccc2c(c1)CC=C1[C@@H]2CC[C@]2(C)C(=O)/C(=N/O)C[C@@H]12	75.8%	67.8%	58%	93.4%	96.4%	89.7%	97.7%	70.3%	112%
Clc1nc2ccccc2cc1Cn1nnc(Cc2ccccc2)n1	65%	71.5%	55.4%	89.9%	76.3%	0.724% (active)	51.7%	53.6%	84.7%
Nc1ccccc1NC(=O)c1ccc(CCCC(=O)Nc2ccc(C3CC3N)cc2)cc1 (stereo not given)	87.4%	9.38% (active)	66.4%	49.7%	4.65% (active)	-41.1% (active)	-24.8% (active)	–	18%
COc1ccc(N(C)c2ncnc3occ(C)c23)cc1	11.1%	7.69% (active)	44.8%	27.2%	13.9%	-44.5% (active)	22.9%	17.7%	134%
CCCCCCCCCCCCCCCCCC[n+]1ccc2c(C)c3c(c(C)c2c1)c1cc(O)ccc1n3CC	48.8%	17.2%	24.5%	5.25% (active)	-34.9% (active)	-94.2% (active)	-11.8% (active)	20.6%	7.4% (active)
CCOc1ccccc1/C=N/N1CCCCCC1	100%	104%	77.2%	108%	103%	94.4%	109%	–	107%
Cc1c2c(nn1C(=O)c1nn(-c3ccc(Cl)cc3)cc1O)-c1ccccc1CC2	25.1%	30%	46.7%	34.3%	22.3%	24.3%	-6.22% (active)	17.5%	54.7%
C=C/C(C)=C/C[C@]1(C)[C@H](C)[C@@H](OC(=O)CCC)[C@H](O)[C@@]23C(=C[C@H](OC)C[C@@H]12)[C@@H](OC(=O)CCC)O[C@H]3OC(C)=O	-67.4% (active)	-66.9% (active)	-84.1% (active)	27.4%	-22% (active)	-88% (active)	-78.3% (active)	-66.4% (active)	-49.8% (active)
CCOC(=O)c1sc2ncnc(Nc3ccc(NC(=O)Nc4ccc(Cl)cc4)cc3)c2c1C	33.9%	43%	17.6%	73.7%	26.3%	32.2%	78.8%	44.4%	79.5%
CC(=O)OC1CC2C(C)(C)CCC[C@]2(C)C2=C1C(O)=C(C(C)C)C(=O)C2=O (stereo not given in full)	-23.1% (active)	17.2%	-13.3% (active)	21.6%	19.5%	-99.7% (active)	-60.1% (active)	-43% (active)	-42.8% (active)
COc1cc2c3c(n(C4CCNCC4)c(=O)c2cc1OC)-c1cc2c(cc1C3=O)OCO2	-73.8% (active)	-58.3% (active)	-61.7% (active)	-54.8% (active)	-64.3% (active)	-89.3% (active)	-76.6% (active)	-73.1% (active)	-5.66% (active)
c1cncc(-c2csc(-c3c[nH]c4ccccc34)n2)c1	85.4%	92.4%	63.7%	95.5%	90.9%	84.5%	88.7%	87%	103%
O=C(CCCCNC(=O)c1nc(-c2ccccc2)n(-c2ccccc2)n1)NO	91.3%	73.6%	70.8%	86%	65.9%	62.2%	37.5%	96.9%	75.2%
Cc1ccc(-n2c(C)nn3c(=O)c4c5c(sc4nc23)CN(C)CC5)cc1	101%	86.6%	93.4%	105%	101%	106%	101%	95.1%	106%
COc1cc2c3c(n([C@@H]4CCOC4)c(=O)c2cc1OC)-c1cc2c(cc1C3=O)OCO2	60.5%	42.9%	38%	30.1%	13.4%	14.2%	3.12% (active)	9.49% (active)	73.2%
N#Cc1c(-c2ccc(Cl)cc2)cc(-c2cc(O)ccc2O)nc1N	43.8%	87.3%	32.8%	26.5%	-26.5% (active)	-79.9% (active)	-25.6% (active)	-56.2% (active)	18.4%
Nc1ccc(-c2cccs2)cc1NC(=O)c1ccc(CCCC(=O)Nc2ccc(C3CC3N)cc2)cc1 (stereo not given)	87.2%	64.8%	111%	90.8%	7.02% (active)	20%	45.5%	19%	83.1%
